From PubChem BioAssay come the findings set out here.

Active and inactive are the calls of the source.

Assay [1] in a line: small molecules captured by biotinylated probe aFSTL3 – biochemical, small-molecule microarray, fluorescence 635/667, stem cell growth factor project, primary screen (AID 1064).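 Note: measures binding of the biotinylated anti-FSTL3 antibody to printed compounds.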 To be noted: higher = more signal.
Assay [2] is described as follows: binders from COS7 lysate, DM2A8 probe, primary screen, torsin A project, cell lysate, small-molecule microarray, fluorescence 635/667 (AID 1065). The settings on record: higher = more signal, COS7 lysate expressing mutant human TOR1A.
Assay [3] can be described thus: small molecules captured by biotinylated probe aFGF2 – biochemical, small-molecule microarray, fluorescence 635/667, stem cell growth factor project, primary screen (AID 1067).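 Note: measures binding of biotinylated aFGF2 protein to printed compounds on slides; z-score merges feature fluorescence and signal-to-noise across triplicate slides.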 To be noted: higher = more signal.
Assay [4] in a line: small molecules captured by biotinylated probe aFGF10 – biochemical, small-molecule microarray, fluorescence 635/667, stem cell growth factor project, primary screen (AID 1071).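 Note: score merges 667 nm spot intensity and signal to noise from triplicate slides.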 To be noted: higher = more signal.
For assay [5], the target named is Neurogenic locus notch homolog protein 2 (Homo sapiens) (UniProt Q04721). The experiment in a line: small molecules binding Notch2 protein – biochemical, small-molecule microarray, 635 nm fluorescence, stem cell growth factors, primary screen (AID 1073). To be noted: higher = more signal.
Neurogenic locus notch homolog protein 2 (Homo sapiens), sequence (Q04721 whole entry, looked up, canonical isoform): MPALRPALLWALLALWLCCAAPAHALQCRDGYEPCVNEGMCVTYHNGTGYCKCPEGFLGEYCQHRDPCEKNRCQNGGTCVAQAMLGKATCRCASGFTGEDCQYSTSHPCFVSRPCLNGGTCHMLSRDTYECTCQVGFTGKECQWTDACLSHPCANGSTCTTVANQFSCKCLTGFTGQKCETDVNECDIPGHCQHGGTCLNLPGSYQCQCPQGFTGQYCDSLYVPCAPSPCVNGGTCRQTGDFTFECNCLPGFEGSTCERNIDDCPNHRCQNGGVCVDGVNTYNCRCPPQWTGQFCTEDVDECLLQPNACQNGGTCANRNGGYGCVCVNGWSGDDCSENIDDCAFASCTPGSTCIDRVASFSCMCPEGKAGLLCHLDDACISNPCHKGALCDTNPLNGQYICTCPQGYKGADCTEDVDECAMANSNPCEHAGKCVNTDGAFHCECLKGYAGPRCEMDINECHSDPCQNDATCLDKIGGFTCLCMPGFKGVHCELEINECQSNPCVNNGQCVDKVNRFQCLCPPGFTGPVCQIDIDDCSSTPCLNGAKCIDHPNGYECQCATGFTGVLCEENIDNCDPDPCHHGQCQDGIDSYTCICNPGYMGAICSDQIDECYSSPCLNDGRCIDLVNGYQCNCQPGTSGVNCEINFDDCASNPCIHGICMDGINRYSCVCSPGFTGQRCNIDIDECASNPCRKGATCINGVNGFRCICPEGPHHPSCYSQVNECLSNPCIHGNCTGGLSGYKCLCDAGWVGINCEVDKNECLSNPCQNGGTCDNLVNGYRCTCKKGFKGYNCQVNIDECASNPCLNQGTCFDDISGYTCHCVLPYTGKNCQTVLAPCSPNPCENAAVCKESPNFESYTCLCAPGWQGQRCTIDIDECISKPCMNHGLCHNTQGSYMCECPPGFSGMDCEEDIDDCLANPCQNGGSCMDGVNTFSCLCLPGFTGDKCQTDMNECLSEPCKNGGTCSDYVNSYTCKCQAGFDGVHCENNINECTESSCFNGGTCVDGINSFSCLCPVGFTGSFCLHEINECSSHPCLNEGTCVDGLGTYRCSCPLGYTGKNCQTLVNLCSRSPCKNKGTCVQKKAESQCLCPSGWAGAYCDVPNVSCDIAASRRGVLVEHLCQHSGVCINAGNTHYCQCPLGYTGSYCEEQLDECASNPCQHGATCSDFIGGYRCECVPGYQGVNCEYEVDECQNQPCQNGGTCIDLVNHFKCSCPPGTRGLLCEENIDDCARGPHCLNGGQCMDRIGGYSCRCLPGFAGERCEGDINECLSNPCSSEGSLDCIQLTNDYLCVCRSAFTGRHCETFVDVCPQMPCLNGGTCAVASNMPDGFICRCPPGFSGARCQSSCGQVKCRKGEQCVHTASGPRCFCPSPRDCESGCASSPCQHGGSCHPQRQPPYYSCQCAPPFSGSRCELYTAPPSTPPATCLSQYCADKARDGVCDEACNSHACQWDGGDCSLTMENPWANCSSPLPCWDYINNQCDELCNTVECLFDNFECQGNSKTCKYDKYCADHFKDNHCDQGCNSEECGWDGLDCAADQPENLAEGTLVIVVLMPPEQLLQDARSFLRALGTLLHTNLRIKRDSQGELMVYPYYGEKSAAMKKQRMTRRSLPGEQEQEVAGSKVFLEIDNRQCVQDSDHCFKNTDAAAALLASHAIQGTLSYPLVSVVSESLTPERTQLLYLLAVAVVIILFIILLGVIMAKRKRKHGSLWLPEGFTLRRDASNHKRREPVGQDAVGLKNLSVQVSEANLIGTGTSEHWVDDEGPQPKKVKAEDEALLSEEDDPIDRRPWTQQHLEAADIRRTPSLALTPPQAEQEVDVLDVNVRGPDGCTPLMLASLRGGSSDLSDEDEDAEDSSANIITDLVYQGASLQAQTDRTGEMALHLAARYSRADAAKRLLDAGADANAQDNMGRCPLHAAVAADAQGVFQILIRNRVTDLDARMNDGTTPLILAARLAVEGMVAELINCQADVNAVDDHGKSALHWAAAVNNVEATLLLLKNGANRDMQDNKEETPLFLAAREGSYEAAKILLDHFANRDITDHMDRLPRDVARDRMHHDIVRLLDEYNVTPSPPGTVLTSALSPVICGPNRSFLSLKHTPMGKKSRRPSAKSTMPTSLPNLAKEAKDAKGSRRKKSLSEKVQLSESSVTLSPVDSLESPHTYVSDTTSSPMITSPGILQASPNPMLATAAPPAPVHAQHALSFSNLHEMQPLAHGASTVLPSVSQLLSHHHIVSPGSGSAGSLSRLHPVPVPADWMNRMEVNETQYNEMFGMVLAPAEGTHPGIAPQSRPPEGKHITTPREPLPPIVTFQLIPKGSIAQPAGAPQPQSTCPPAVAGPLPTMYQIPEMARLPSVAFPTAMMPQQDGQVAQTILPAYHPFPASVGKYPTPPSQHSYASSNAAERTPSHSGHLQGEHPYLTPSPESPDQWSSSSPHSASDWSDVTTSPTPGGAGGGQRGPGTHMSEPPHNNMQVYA
Assay [6] deals with Pro-neuregulin-1, membrane-bound isoform (Homo sapiens) (UniProt Q02297). The experiment in a line: small molecules binding neuregulin-1 protein – biochemical, small-molecule microarray, fluorescence 635/667, psychiatric disease protein project, primary screen (AID 1075).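 Note: score combines 667 nm spot fluorescence with signal to noise.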 To be noted: NRG1 binding, 635 nm fluorescence, higher = more signal.
In assay [7] the test system is Neuregulin-1 EGF-like domain. In words: small molecules binding NRG1 EGF domain – biochemical, small-molecule microarray, 635 nm fluorescence, primary screen (AID 1081).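 Note: binding of the protein to compounds printed on small-molecule microarray slides.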 The settings on record: higher = more signal.
Assay [8] in a line: FRG1 expression reporter modulators in myotubes – cell-based, C2C12 myotubes, firefly/Renilla luciferase, luminescence, FRG1 inhibition for FSHD, primary screen (AID 1084). The settings on record: FRG1 promoter luciferase, higher = more signal, called active from +8 up or from −8 down.
Assay [9] can be described thus: small molecules captured by biotinylated probe aFST – biochemical, small-molecule microarray, fluorescence 635/667, stem cell growth factor project, primary screen (AID 1086).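 Note: score merges 667 nm fluorescence with signal-to-noise of each printed compound spot.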 To be noted: higher = more signal.
Assay [10] in a line: binders of probe aHhip on microarray, primary screen, stem cell growth factor project, biochemical, small-molecule microarray, fluorescence 635/667 (AID 1087).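 Note: score merges spot fluorescence at 667nm with spot signal to noise ratio.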 The settings on record: higher = more signal.
The subject of assay [11] is PRMT1 (protein arginine N-methyltransferase 1). The experiment in a line: small molecules binding arginine methyltransferase PRMT1 – biochemical, small-molecule microarray, 635 nm fluorescence, primary screen (AID 1088).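 Note: binding of Prmt1 protein to compounds spotted on small-molecule microarray slides.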 To be noted: higher = more signal.
Assay [12] is described as follows: growth effects on S. cerevisiae YJM789 – YJM789 clinical isolate, OD600, 24 h, basal, primary screen (AID 1089).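 Note: growth of clinical yeast isolate S. cerevisiae YJM 789 seeded 1000 cells per well; test concentration not given here.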 To be noted: higher = more signal, called active from +8 up or from −8 down.
A short description of assay [13]: S. pombe growth modifiers, basal conditions – strain 972, OD600, 24 h, no modulator, primary screen (AID 1090).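 Note: basal condition with compound alone and no growth modifier present; test concentration not given here.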 To be noted: S. pombe 972 growth, higher = more signal, called active from +8 up or from −8 down.
Assay [14] can be described thus: budding yeast growth modifiers under rapamycin – strain BY4716, OD600, 96 h, primary screen (AID 1091). Note: test concentration not given here. To be noted: S. cerevisiae BY4716 + rapamycin, higher = more signal, called active from +8 up or from −8 down.
The target of assay [15] is Torsin-1A-interacting protein 2 (Homo sapiens) (UniProt Q8NFQ8). The experiment in a line: small molecules binding lysate-expressed LULL1 – cell lysate, human LULL1 lysate, 635/667 nm fluorescence, primary screen (AID 1092).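 Note: score merges per-feature 667 nm fluorescence with signal-to-noise.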 The settings on record: small-molecule microarray, hLULL1 lysate binding, 635 nm fluorescence; higher = more signal.
Assay [16] can be described thus: optical density change of DRC41 E. coli – strain DRC41, OD650, 24 h, E. coli filamentation project, primary screen (AID 1093).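 Note: MC1000 strain lacking acrAB efflux and sulA so SOS filamentation is blocked; test concentration not given here.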 To be noted: E. coli DRC41 growth, higher = more signal, called active from +8 up or from −8 down.
Assay [17] is described as follows: probe aLefty2 binding to arrayed compounds – biochemical, biotinylated probe, 635/667 nm fluorescence, primary screen (AID 1094).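 Note: score merges spot fluorescence near 667 nm with spot signal-to-noise ratio.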 The settings on record: small-molecule microarray, higher = more signal.
Assay [18] has as its system Noggin (protein binding on small-molecule microarray). In words: small molecules binding Noggin protein – biochemical, 635/667 nm fluorescence, primary screen (AID 1095).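 Note: score merges 667 nm feature fluorescence with signal to noise over triplicate slides.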 To be noted: 635 nm fluorescence, higher = more signal.
In assay [19] the target is Neurogenic locus notch homolog protein 3 (Homo sapiens) (UniProt Q9UM47). In words: small molecules binding NOTCH3 protein – biochemical, 635/667 nm fluorescence, primary screen (AID 1096). The settings on record: small-molecule microarray, 635 nm fluorescence, higher = more signal.
Neurogenic locus notch homolog protein 3 (Homo sapiens), sequence (Q9UM47 whole entry, looked up): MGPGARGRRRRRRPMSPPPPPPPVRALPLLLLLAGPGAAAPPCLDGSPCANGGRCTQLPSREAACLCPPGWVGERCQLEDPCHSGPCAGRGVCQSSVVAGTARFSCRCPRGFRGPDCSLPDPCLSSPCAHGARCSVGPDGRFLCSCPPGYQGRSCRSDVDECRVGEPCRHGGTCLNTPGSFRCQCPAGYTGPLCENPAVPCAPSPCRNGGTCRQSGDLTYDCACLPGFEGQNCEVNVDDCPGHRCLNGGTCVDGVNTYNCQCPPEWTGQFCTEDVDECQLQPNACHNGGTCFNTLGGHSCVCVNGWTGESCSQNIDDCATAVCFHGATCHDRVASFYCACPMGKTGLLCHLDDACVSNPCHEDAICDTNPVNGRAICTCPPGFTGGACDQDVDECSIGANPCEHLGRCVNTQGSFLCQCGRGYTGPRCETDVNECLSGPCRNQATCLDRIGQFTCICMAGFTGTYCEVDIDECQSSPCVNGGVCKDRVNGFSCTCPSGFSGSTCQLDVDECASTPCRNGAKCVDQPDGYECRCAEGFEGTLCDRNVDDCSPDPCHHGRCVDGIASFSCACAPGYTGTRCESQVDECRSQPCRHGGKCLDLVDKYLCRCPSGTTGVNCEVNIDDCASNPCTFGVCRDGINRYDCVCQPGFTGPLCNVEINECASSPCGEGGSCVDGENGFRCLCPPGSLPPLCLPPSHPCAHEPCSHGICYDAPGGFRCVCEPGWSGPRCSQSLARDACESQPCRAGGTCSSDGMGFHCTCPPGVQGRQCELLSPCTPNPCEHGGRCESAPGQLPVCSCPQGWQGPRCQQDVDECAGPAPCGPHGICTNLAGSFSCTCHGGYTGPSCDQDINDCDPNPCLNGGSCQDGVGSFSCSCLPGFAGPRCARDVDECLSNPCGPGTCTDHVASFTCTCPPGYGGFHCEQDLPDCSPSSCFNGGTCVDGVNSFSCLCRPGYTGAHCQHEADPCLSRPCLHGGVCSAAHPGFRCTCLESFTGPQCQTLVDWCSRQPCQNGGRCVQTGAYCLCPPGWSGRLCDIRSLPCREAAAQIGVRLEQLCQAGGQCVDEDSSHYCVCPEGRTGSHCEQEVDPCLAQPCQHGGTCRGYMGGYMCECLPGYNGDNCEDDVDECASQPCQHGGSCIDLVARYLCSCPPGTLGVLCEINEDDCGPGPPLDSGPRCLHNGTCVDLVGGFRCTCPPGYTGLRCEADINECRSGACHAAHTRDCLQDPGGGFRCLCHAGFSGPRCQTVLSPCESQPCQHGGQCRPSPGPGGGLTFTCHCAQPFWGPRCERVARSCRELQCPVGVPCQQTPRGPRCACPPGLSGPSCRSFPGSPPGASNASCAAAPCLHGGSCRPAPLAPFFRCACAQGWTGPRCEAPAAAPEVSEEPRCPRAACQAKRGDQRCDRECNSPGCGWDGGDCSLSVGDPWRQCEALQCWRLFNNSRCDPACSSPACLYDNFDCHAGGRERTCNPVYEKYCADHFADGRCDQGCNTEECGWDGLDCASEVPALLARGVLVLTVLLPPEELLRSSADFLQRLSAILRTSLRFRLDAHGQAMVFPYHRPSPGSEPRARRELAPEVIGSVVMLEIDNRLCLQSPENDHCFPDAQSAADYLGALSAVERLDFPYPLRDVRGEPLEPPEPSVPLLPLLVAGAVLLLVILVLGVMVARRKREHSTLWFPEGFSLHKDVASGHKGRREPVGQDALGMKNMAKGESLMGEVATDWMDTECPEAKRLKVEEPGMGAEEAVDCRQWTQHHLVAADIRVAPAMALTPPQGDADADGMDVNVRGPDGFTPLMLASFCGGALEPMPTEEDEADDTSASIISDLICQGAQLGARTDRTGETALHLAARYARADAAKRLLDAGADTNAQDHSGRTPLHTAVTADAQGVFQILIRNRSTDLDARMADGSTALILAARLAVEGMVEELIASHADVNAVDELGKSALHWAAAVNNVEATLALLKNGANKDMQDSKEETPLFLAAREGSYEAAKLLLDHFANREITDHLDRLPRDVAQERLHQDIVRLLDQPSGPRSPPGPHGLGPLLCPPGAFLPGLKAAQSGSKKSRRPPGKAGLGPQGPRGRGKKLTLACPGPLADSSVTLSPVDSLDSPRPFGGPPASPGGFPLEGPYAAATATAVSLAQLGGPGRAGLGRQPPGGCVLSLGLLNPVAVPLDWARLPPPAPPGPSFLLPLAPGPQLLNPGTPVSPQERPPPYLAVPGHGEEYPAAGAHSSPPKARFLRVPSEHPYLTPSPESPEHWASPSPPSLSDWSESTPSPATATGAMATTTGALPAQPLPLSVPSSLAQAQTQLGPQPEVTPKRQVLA
Assay [20] is described as follows: probe aEGFR binding to arrayed compounds – biochemical, biotinylated probe, 635/667 nm fluorescence, primary screen (AID 1097).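 Note: probe is a biotinylated anti-EGFR antibody binding compounds printed on slides; score combines fluorescence near 667 nm and signal to noise of each spot.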 To be noted: small-molecule microarray, higher = more signal.

With `CC(CCN1CCc2nc(-c3ccccc3)c(-c3ccccc3)cc2C1)=NOC(C)CN1CCCCc2nc(C)c(C)cc21` (stereo not given), the composite z-score in assay [1] is -0.16; in [2] it was -0.0309; in assay [3], -0.0398; in [4], 0.476; in assay [5] it was 0.519; in [6], 0.657. Besides, the composite z-score in assay [7] is 0.885; in [9], 0.465; in assay [10], 0.115; in assay [11], 0.948; in [15], 1.53; in [17], -0.0813. For the same molecule, the figures for the composite z-score in assay [18], in assay [19] and in [20] were 0.454, 0.905 and -0.0565, respectively. Further, the z-score in assay [8] was 1.1 (inactive); in assay [12], -1.03 (inactive); in assay [13] it was -3.01 (inactive); in [14], -3.08 (inactive); in [16] it was 0.74 (inactive).
With `COc1ccc([Si](C)(C)[C@@H]2[C@@H](CC(=O)N3CCC[C@H]3CO)O[C@]3(C(=O)N(Cc4cccc(N5CCC5=O)c4)c4ccccc43)[C@H]2C)cc1`, the composite z-score was -0.0723 in [1]; 0.461 in [2]; -0.0715 in [3]; 0.45 in assay [4]; 0.322 in assay [5]; 1.51 in assay [6]. Also, the composite z-score in [7] is 1.14; in [9] it was -0.187; in assay [10], 0.107; in assay [11], 1.54; in assay [15], 2.64; in assay [17], -0.0204. Besides, the results for the composite z-score in assay [18], in assay [19] and in assay [20] were 1.5, 1.15 and -0.0953, respectively. Also, the z-score in assay [8] was -0.548 (inactive); in assay [12], -0.569 (inactive); in assay [13] it was -0.184 (inactive); in [14] it was 0.284 (inactive); in [16], 0.37 (inactive).
In the case of `C[C@@H]1C=CCC(=O)OC[C@H](C)C(=O)OC[C@H]2O[C@H]1C=C[C@H]2O`, the composite z-score in assay [1] was -0.414; in assay [2], 0.304; in assay [3], 0.0033; in [4], 0.44; in [5], 0.112; in assay [6] it was -0.175. Moreover, the composite z-score was 0.615 in assay [7]; 0.512 in [9]; 0.106 in [10]; 0.047 in [11]; 0.429 in assay [15]; -0.18 in [17]. Further, the composite z-score is 1.31 in assay [18], 0.272 in assay [19] and -0.0039 in assay [20]. Besides, the z-score in [8] is -0.538 (inactive); in assay [12], 1.1 (inactive); in [13] it was -2.02 (inactive); in assay [14], 0.614 (inactive); in assay [16], 0.0861 (inactive).
For `C=CC[C@]1(C(=O)NCc2ccccc2)N=C(c2ccc(OCCCO)cc2)O[C@H]1c1ccccc1`, the composite z-score in assay [1] is 0.674; in [2], 1.1; in [3] it was -0.0131; in [4] it was -0.439; in assay [5], 0.007; in [6], 1.51. Further, the composite z-score in assay [7] is 1.26; in assay [9], 0.991; in assay [10], -0.0645; in assay [11] it was 1.55; in assay [15], 3.28; in [17] it was -0.0238. Moreover, the composite z-score is 0.119 in assay [18], 0.778 in assay [19] and -0.137 in assay [20]. The z-score in [8] is -0.97 (inactive); in [12] it was 0.159 (inactive); in assay [13], -0.46 (inactive); in [14], 6.37 (inactive); in assay [16], 0.568 (inactive).
As for `c1ccc(C2NCCc3c2[nH]c2ccccc32)cc1` (stereo not given), the composite z-score in assay [1] is 0.136; in assay [2] it was 0.548; in assay [3] it was 0.0183; in assay [4], 0.0913; in assay [5] it was -0.443; in [6], 0.464. Moreover, the composite z-score in [7] was 0.233; in [9] it was -0.16; in [10], -0.128; in [11] it was -0.339; in [15], 0.872; in [17], -0.126. In addition, the results for the composite z-score in assay [18], in assay [19] and in assay [20] were 0.388, -0.246 and 0.122, respectively. The z-score in [8] was -0.151 (inactive); in assay [12], -0.272 (inactive); in assay [13], -2.36 (inactive); in assay [14], -0.962 (inactive); in [16], -0.937 (inactive).
